SMILES strings stand for the structures. This is part of a sample that, as a whole, favours compounds with a hit. Of some 83,000 tested, about 20% had one in any assay.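 Plates (96-well) were seeded with cells, treated with compound at one concentration, and incubated for 48 hours before percent growth was determined.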 Values without a mark were called inactive. Calls of active or inactive are those of the source. The calls were made as follows: active = growth percent below 10; inactive = the rest.

Assay in all cases: NCI-60 one-dose screen, 48 h (100 = growth as untreated, 0 = no growth, -100 = all killed)
Holding throughout (conditions): 10 µM unless noted

The test system of experiment [1] is SK-MEL-2 melanoma.
Experiment [2] concerns EKVX NSCLC.
The test system of experiment [3] is SN12C renal.
For experiment [4], the system named is UO-31 renal.
Experiment [5] has as its system TK-10 renal.
Experiment [6] relates to ACHN renal.
The subject of experiment [7] is A498 renal.
Experiment [8] has as its system CCRF-CEM leukemia.
For experiment [9], the system named is MOLT-4 leukemia.
In experiment [10] the test system is SR leukemia.
For experiment [11], the system named is OVCAR-8 ovarian.
The test system of experiment [12] is OVCAR-5 ovarian.
Experiment [13] has as its system OVCAR-4 ovarian.
The subject of experiment [14] is SK-OV-3 ovarian.
Experiment [15] has as its system OVCAR-3 ovarian.
Experiment [16] has as its system HS 578T breast.
Experiment [17] concerns NCI/ADR-RES ovarian.
The subject of experiment [18] is IGROV1 ovarian.
The test system of experiment [19] is CAKI-1 renal.
For experiment [20], the system named is RPMI-8226 leukemia.

Regarding `NC(CSC(c1ccccc1)(c1ccccc1)c1ccc(Cl)cc1)C(=O)O` (stereo unspecified), the growth was -9.63% (active) in experiment [1]; 27.1% in experiment [2]; 27.5% in experiment [3]; 65% in experiment [4]; 64.8% in [5]; 53% in experiment [6]. In addition, the growth was 26.7% in experiment [7]; 3.48% (active) in experiment [8]; 6.35% (active) in experiment [9]; -24.5% (active) in experiment [10]; -15.9% (active) in experiment [11]; 12.2% in [12]. For the same molecule, the growth in experiment [13] was 63.2%; in [14], 17.2%; in experiment [15], -41.4% (active); in experiment [16], -36.2% (active); in [17] it was -20.5% (active).
With `Cc1cc2c3ccccc3ccc2[n+]2ccccc12`, the growth is 40.5% in experiment [1]; 14.5% in experiment [2]; -7% (active) in [3]; 56.9% in [4]; 88.4% in experiment [5]; 95.1% in experiment [6]. Besides, the growth in [7] is 9.14% (active); in experiment [8] it was 48.7%; in experiment [9] it was 2.74% (active); in experiment [10], -22.5% (active); in experiment [11], -28.5% (active); in experiment [12], 81.1%. Also, the growth in [14] is 71.5%; in experiment [18], 34%; in experiment [15], 27.1%; in [16], -23.7% (active); in experiment [17], 46.7%.
Consider `COc1ccc(C(=S)N2CCN(c3cccc(Cl)c3)CC2)cc1`, for which the growth in experiment [1] was 80.4%; in experiment [2], 93.2%; in experiment [3], 103%; in [4], 83.2%; in experiment [5], 94%; in [6], 109%. The growth in experiment [7] was 106%; in experiment [10], 90.6%; in [11] it was 100%; in [12], 98.5%; in [13], 99.1%; in [14] it was 107%. Also, the growth in [18] is 104%; in experiment [15], 112%; in experiment [16], 118%; in [17], 104%.
`O=[N+]([O-])c1cnc(N2CCN(CC3CC3)CC2)nc1N1CCN(CC2CC2)CC1`: the growth was 98.5% in [1]; 86.5% in experiment [2]; 98.2% in experiment [3]; 80.2% in [4]; 104% in experiment [6]; 92.5% in experiment [19]. Besides, the growth in [7] was 86.6%; in experiment [8], 106%; in [9] it was 103%; in experiment [10], 115%; in experiment [20] it was 100%; in experiment [11], 104%. The growth in [12] was 92.2%; in [13], 95%; in experiment [14], 111%; in experiment [18], 90.6%; in [15], 98.6%; in experiment [16], 77.5%. Also, in [17], the growth was 90.2%.
`Oc1ccc(N=Cc2ccccc2O)cc1`: the growth in experiment [1] was 141%; in experiment [2] it was 103%; in experiment [3], 102%; in experiment [4] it was 77.3%; in [5], 101%; in experiment [6], 88.3%. The growth in experiment [7] is 112%; in experiment [8], 79.5%; in experiment [9], 89.6%; in [10] it was 83.7%; in [11], 83.6%; in [12], 87.3%. In addition, the growth in [13] was 89.3%; in experiment [14], 98.5%; in experiment [18], 90.2%; in experiment [15] it was 90.6%; in [16] it was 112%; in experiment [17] it was 98.2%.
As for `CCCCn1c(-c2ccc(C(=O)O/N=C(\N)c3ccc4c(c3)OCO4)cc2)nc(-c2ccccc2)c1-c1ccccc1`, the growth is 84.9% in experiment [1]; 51.8% in experiment [2]; 39.3% in experiment [3]; -62.3% (active) in experiment [4]; 37.1% in experiment [5]; -85.8% (active) in experiment [6]. In addition, the growth in experiment [8] is -30% (active); in experiment [9], 7.23% (active); in [10], -29.2% (active); in [20] it was 29.6%; in [11], 44.5%; in [12], 54.1%. The growth in experiment [13] was 40.1%; in [14], 89.5%; in experiment [18], -68.5% (active); in experiment [15], 38.5%; in experiment [16], 41.1%; in experiment [17], 18.6%.
In the case of `Cc1ccc(NC(=O)/C=C/c2ccccc2)c(C(N)=O)c1`, the growth in experiment [1] was 67%; in experiment [2], 64.1%; in [3], 53.1%; in [4], 46.7%; in experiment [5] it was 92.9%; in [6], 57.7%. For the same molecule, the growth was 53.8% in [7]; 7.23% (active) in experiment [8]; 30.7% in [9]; -23.3% (active) in experiment [10]; 23.2% in experiment [20]; 55.1% in experiment [11]. Moreover, the growth was 31.4% in experiment [13]; 2.6% (active) in experiment [14]; 91.4% in experiment [18]; -25.8% (active) in experiment [15]; -3.46% (active) in experiment [16]; 24.7% in experiment [17].
Turning to `COc1cc(-c2nn(-c3ccc(C)cc3)cc2C(=O)O)ccc1O`, the growth in experiment [1] was 93.5%; in [2] it was 88.3%; in experiment [3], 99.8%; in [4] it was 74.7%; in experiment [5], 133%; in experiment [6], 97.5%. For the same molecule, the growth in [7] is 110%; in experiment [8], 97.5%; in experiment [9], 83.2%; in experiment [10], 85.3%; in experiment [20], 90.9%; in [11] it was 98.9%. Further, the growth is 113% in experiment [12]; 94% in [14]; 94.2% in experiment [18]; 93.4% in [15]; 103% in experiment [16]; 94.5% in experiment [17].

For the origin of these results see PubChem BioAssay (NCI).
